Source: PubChem BioAssay AID651791 (National Center for Advancing Translational Sciences (NCATS), 2012)
Inconclusive results are not listed. Activity calls are given as the source filed them. Calls come from the whole dose curve; as a rule, active = well fitted inhibition curve with a large enough effect; inconclusive = small, poorly fitted or top-dose-only effect; inactive = no such curve, though single readings can be large or run the other way.

Assay: InCell qHTS Assay for Inhibitors of the mTORC1 Signaling Pathway in MEF (Tsc2-/-, p53-/-) Cells: Hit Validation;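 note: phospho-S6 Ser235/236 signal normalized to propidium iodide cell count per well; nearly all actives have a fitted effect of over 75% in size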
Settings: phospho-rpS6 immunofluorescence, 24 h; activity change, negative = inhibition: at 38.3 µM (top of the series)
Potency is the fitted concentration of half-maximal effect.

Structure (SMILES)	activity change, negative = inhibition	Potency
CCOc1ccc(/C=C/c2nc(C#N)c(NCc3ccccc3)o2)cc1	-100%	–
O=C(NCc1ccccc1)c1ccc2c(c1)N(Cc1ccccc1F)C(=O)c1ccccc1S2=O (configuration not stated)	-100%	–
CCOC(=O)c1ccc2ncc(C(=O)OCC)c(NCCc3ccc(OC)c(OC)c3)c2c1	-100%	–
O=C(Nc1cccc(NC(=O)c2ccccc2Cl)c1)c1cccc(Br)c1	-100%	–
COc1cc(C2CC(=O)Nc3cc4c(cc32)OCCO4)cc(Br)c1OC (configuration not stated)	-100%	–
COC(=O)c1ccccc1NC(=O)c1nc(S(=O)(=O)Cc2cccc(C)c2)ncc1Cl	–	3.69 µM (active)
Cc1ccc(CN(Cc2ccco2)C(=O)c2cccc(C)c2)cc1	-100%	–
CCc1ccc(CNc2ncc(-c3cccc(OC)c3)n2C)cc1	-100%	–
CCCCC1CCC(C(=O)N2CC(=O)Nc3ccc(Cl)cc3C2c2ccc(F)cc2)CC1 (configuration not stated)	-100%	–
CCC(C)NC(=O)c1sc2nc(C)c(C(=O)Nc3ccc(C)cc3C)c(-c3ccc(Cl)cc3)c2c1N (configuration not stated)	-100%	–
CCCN1C(=O)C(O)(CC(=O)c2ccc(CC)cc2)c2ccccc21 (configuration not stated)	-100%	–
CCC1CCc2nc3sc(C(=O)Nc4ccc(C)cc4)c(N)c3cc2C1 (configuration not stated)	-100%	–
O=C(Nc1ccccc1)N(Cc1cccc(Cl)c1)c1ccccn1	-100%	–
CCOC(=O)N1CCN(Cc2nc3cc(NC(=O)C(C)C)ccc3n2C(C)C)CC1	-100%	–
Cc1ccc(NC(=O)c2c(NC(=O)C(F)(F)F)sc3c2CCCCC3)cc1	-100%	–
COc1ccc(S(=O)(=O)Nc2ccc3oc4c(c3c2)CCCC4)cc1	-100%	–
Cc1ccccc1S(=O)Cc1ccc(C(=O)N2CCN(c3cccc(C)c3C)CC2)o1 (configuration not stated)	-28.4%	–
Cc1c(C(=O)Nc2ccc(F)cc2F)nnn1-c1ccccc1Br	-100%	–
O=C(Nc1ccc(Cl)c(C(F)(F)F)c1)c1ccc2c(c1)CCN2S(=O)(=O)c1ccccc1	-100%	–

Structure (SMILES)	activity change, negative = inhibition	Potency
COc1cc(NC(=O)c2cccc3c2C(=O)N(C2CCCCC2)C3)cc(OC)c1OC	-100%	–
CCc1ccccc1NC(=O)CSc1nc2c(oc3ccccc32)c(=O)n1-c1ccccc1F	-100%	–
COc1ccc(OCC(=O)NCc2ccc3c(c2)CCN3C(=O)c2ccccc2)cc1	-100%	–
Cc1cc(-c2ccc(S(=O)(=O)Nc3cccc(C)c3C)s2)on1	-21.8%	–
N#C/C(=C\c1ccc(-c2ccc(F)cc2F)o1)c1nc2ccccc2[nH]1	-27.3%	–
COc1ccc(C(F)(F)F)cc1NC(=O)c1sc2nc(-c3cccs3)ccc2c1N	-11%	–
CCS(=O)(=O)c1ncc(Cl)c(C(=O)Nc2ccccc2)n1	–	2.61 µM (active)
O=C(Nc1ccc(Cl)cc1)c1cc(S(=O)(=O)N2CCCc3ccccc32)ccc1F	-100%	–
CCn1c(=N)n(CCOc2ccc(Br)cc2)c2ccccc21	–	14.7 µM (active)
Cc1ccc(C(=O)c2cn(CC(=O)NCc3ccccc3Cl)c3nc(C)ccc3c2=O)cc1	-100%	–
CCOc1cc(C2CC(=O)Nc3cc4c(cc32)OCCO4)ccc1O (configuration not stated)	-100%	–
CC(C)(C)c1ccc(S(=O)(=O)N2CCC(c3ccncc3)CC2)cc1	-29.8%	–
CCCC1=Nc2cc(C(=O)NCCOC)ccc2Sc2ccccc21	-100%	–
CC(C)(C)c1ccc(-c2nc(S(=O)(=O)c3ccccc3)c(N3CCOCC3)o2)cc1	-100%	–
Cc1c(C2=CCN(S(=O)(=O)c3ccc(Br)cc3)CC2)c2ccccc2n1CC(=O)N1CCCC1	-100%	–
COc1ccc(OCC(=O)Nc2ccc3nn(-c4ccc(OC)cc4)nc3c2)cc1	-100%	–
Cc1cccc(NC(=O)c2sc3nc4c(cc3c2N)CCCCCC4)c1C	-11%	–
Fc1ccc(Nc2nc3nonc3nc2Nc2cccc(C(F)(F)F)c2)cc1	-100%	–
